Measured values as given in the supplement of paper PMC3545927.
Some of the results follow. The hit rate among all sequences tested is not known here.

Biological target: furin, P09958
Assay: furin cleavage Z-score vs untreated control; higher = more cleavage, active = 3.5 or more, inactive = 1 or less, 8 variable residues between constant flanks
Method in brief: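 To give the cleavage Z-score, log read counts were set against furin-free reactions, lowess-adjusted and scaled by median absolute deviation. These counts came from PCR adapter-tagged, sequenced DNA released when purified furin cut 8-mer peptides fused to a cDNA oligonucleotide and held on magnetic beads by their N-terminus. Digests were 0.01 ml, 1:10 enzyme:substrate, in 50 mM HEPES pH 7.5 with CaCl2 and NaCl, for 7.5, 15 or 30 min.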

Chain of furin, P09958 (P09958 whole entry): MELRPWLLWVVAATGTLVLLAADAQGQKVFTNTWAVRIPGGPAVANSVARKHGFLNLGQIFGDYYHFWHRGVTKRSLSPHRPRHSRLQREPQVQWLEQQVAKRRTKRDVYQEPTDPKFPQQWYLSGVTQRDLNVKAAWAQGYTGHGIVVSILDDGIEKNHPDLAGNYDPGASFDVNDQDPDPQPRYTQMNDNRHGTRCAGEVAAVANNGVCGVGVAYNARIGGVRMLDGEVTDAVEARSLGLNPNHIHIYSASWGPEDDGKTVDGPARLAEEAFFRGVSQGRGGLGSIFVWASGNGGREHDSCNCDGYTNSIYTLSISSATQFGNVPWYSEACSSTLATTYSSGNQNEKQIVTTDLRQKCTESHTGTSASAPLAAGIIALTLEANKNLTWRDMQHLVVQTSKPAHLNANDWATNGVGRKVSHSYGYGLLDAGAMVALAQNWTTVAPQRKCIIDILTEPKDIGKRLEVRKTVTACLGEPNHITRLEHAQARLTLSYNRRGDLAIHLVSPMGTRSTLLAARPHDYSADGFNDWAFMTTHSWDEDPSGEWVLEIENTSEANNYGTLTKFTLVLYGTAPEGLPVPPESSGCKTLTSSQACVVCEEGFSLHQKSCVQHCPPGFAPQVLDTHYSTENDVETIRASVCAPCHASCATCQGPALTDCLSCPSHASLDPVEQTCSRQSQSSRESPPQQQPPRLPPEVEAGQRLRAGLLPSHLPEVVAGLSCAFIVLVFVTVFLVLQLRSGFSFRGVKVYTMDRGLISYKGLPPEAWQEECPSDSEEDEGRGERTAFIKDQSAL

Row | Sequence | furin cleavage Z-score (7.5 min) | furin cleavage Z-score (15 min) | furin cleavage Z-score (30 min)
1 | CAVYEAADAIAGNASASA [HC267] | -0.0143 (inactive) | -0.395 (inactive) | -0.118 (inactive)
2 | CATPMGFSYDAGNASASA [HC1477] | -1.01 (inactive) | -0.454 (inactive) | -1.57 (inactive)
3 | CARRRRFERAAGNASASA [FS-1566] | 10.7 (active) | 10.7 (active) | 8.07 (active)
4 | CARRRREGGAAGNASASA [FS-2373] | -0.0204 (inactive) | 0.649 (inactive) | 0.0983 (inactive)
5 | CASSVRPAREAGNASASA [FS-197] | 5.98 (active) | 7.51 (active) | 5.17 (active)
6 | CAHPLRPAREAGNASASA [FS-1210] | 5.83 (active) | 7.36 (active) | 6.09 (active)
7 | CAVVCCSASYAGNASASA [HC2043] | 0.0516 (inactive) | 0.0797 (inactive) | 0.0526 (inactive)
8 | CANPARVCRDAGNASASA [FS-278] | 6.13 (active) | 5.66 (active) | 4.1 (active)
9 | CALEKRQKRDAGNASASA [FS-1639] | 14.8 (active) | 13.5 (active) | 11.4 (active)
10 | CALEKRSVGCAGNASASA [FS-2391] | -0.325 (inactive) | -2.06 (inactive) | -0.0695 (inactive)
11 | CAGLGKVLIDAGNASASA [HC1082] | -0.199 (inactive) | -0.846 (inactive) | -0.271 (inactive)
12 | CAGLRRQKRDAGNASASA [FS-1000] | 12.6 (active) | 12.8 (active) | 9.7 (active)
13 | CAGLRDLAVAAGNASASA [HC642] | 1.12 | -0.299 (inactive) | -1.6 (inactive)
14 | CAMSARRARDAGNASASA [FS-463] | 9.65 (active) | 10.9 (active) | 7.88 (active)
15 | CAELGRPARDAGNASASA [FS-926] | 0.0348 (inactive) | -0.0349 (inactive) | -0.833 (inactive)
16 | CANPARDDRSAGNASASA [FS-946] | 1.25 | 0.0847 (inactive) | -1.86 (inactive)
17 | CATTPCSGWWAGNASASA [HC1908] | -0.371 (inactive) | -1.44 (inactive) | 0.0983 (inactive)
18 | CAMEECSQHGAGNASASA [HC1776] | -0.484 (inactive) | 0.542 (inactive) | -0.44 (inactive)
19 | CAEVPCHSPSAGNASASA [HC2377] | -0.25 (inactive) | -0.38 (inactive) | 1.09
20 | CAEVFCHRPSAGNASASA [HC2347] | -0.391 (inactive) | -1 (inactive) | 0.51 (inactive)
21 | CAHLQRQKRDAGNASASA [FS-440] | 6.68 (active) | 7.1 (active) | 5.53 (active)
22 | CAILRRHKRDAGNASASA [FS-1214] | 10.7 (active) | 10.2 (active) | 7.94 (active)
23 | CAQHSVRKRDAGNASASA [FS-1150] | 11.7 (active) | 12.2 (active) | 10.4 (active)
24 | CAPKRRQKRDAGNASASA [FS-1048] | 13.5 (active) | 14.7 (active) | 10 (active)
25 | CAHWSVTKRDAGNASASA [FS-336] | 0.168 (inactive) | 0.304 (inactive) | 0.862 (inactive)
26 | CAILRRHVGPAGNASASA [HC1111] | 0.0974 (inactive) | -0.838 (inactive) | 0.671 (inactive)
27 | CAVVCCSNSYAGNASASA [HC2061] | 0.77 (inactive) | -0.0199 (inactive) | 0.92 (inactive)
28 | CALVPCHRPSAGNASASA [HC2305] | 0.746 (inactive) | 0.178 (inactive) | 0.32 (inactive)
29 | CAEIVVCCSMAGNASASA [HC2124] | 0.157 (inactive) | -0.897 (inactive) | 0.583 (inactive)
